# Screens (PubChem BioAssay)
# In the library only some 11% were active in any assay of this set; here they are far more common.
# BAZ2B inh: blocks human BAZ2B. Q9UIF8. AlphaScreen BAZ2B-H3K14Ac peptide displacement. Potency, µM (series often up to 114 µM), for inactives: top-dose activity change, negative = inhibition, usual class: inhibitors. hit rate 4.4% among 360,000; note: % is set by controls: 0 for no effect and ±100 for the full control effect; nearly all actives have a fitted effect of over 60% in size
#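 BAZ2B 50 nM plus b-H3(5-23)K14Ac 50 nM, PBS pH 7.4/0.01% Tween-20, 30 min RT; compound added (max 110 uM), 30 min RT; streptavidin donor/Ni-chelate acceptor beads 10 ug/mL final, 20 min dark; AlphaScreen read.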
# G9a block: blocks human histone lysine methyltransferase G9a. AID 504332. Potency, µM (highest dose often 102 µM), for inactives: top-dose activity, negative = inhibition, most hits filed as inhibitors. hit rate 8.8% among 350,000. G9a H3K9 monomethylation, AlphaScreen, 2 h; note: % is set by controls: 0 for no effect and ±100 for the full control effect; nearly all actives have a fitted effect of over 75% in size
# Target sequence (Q96KQ7 913-1193 limits assumed): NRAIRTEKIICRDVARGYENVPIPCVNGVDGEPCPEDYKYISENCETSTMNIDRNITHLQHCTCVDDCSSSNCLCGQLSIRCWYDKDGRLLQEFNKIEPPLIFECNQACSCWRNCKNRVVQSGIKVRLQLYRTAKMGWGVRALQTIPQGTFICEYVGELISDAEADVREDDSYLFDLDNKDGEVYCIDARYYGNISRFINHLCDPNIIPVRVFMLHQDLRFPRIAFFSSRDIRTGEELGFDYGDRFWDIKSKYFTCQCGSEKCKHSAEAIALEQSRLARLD
#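 Methyltransferase reactions run at room temperature for 2 h (20 nM enzyme, 500 nM biotin-H3K9 peptide, 20 uM SAM) after a 15 min compound preincubation; product detected by AlphaScreen beads and anti-H3K9me1 antibody.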
# HP1b chromo inh: blocks HP1-beta chromodomain binding to methylated histone tails | P83916 | AlphaScreen HP1-beta / biotin-H3K9me3 peptide binding | Potency, µM (highest dose often 114 µM), for inactives: at the highest dose activity change, negative = inhibition, hits mostly inhibitors | hit rate 0.56% among 390,000 | AID 540317; note: nearly all actives have a fitted effect of over 70% in size
# Target sequence (P83916 whole entry, looked up): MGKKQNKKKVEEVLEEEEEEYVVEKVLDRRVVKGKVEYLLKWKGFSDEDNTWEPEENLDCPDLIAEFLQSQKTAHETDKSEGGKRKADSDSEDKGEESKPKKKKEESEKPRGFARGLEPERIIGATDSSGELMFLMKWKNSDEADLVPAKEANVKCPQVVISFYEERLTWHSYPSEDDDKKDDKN
#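 HP1-beta protein (50 nM final) preincubated 30 min at room temperature with biotinylated H3(1-18)K9me3 peptide (50 nM) in PBS pH 7.4, 0.01% Tween-20, then compound added for 30 min. AlphaScreen streptavidin donor/nickel chelate acceptor beads (10 ug/mL final), 30 min dark, luminescence read.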
# JMJD2A Tudor inh: inhibitors of human JMJD2A Tudor domain | hit rate 4.4% among 390,000 | AlphaScreen JMJD2A-Tudor / H3K4me3 peptide binding | AID 504339 | Potency, µM (series often up to 114 µM), without a hit: top-dose activity change, negative = inhibition, most hits filed as inhibitors | O75164; note: % is set by controls: 0 for no effect and ±100 for the full control effect; nearly all actives have a fitted effect of over 50% in size
# L3MBTL1 block: inhibitors of human L3MBTL1; Q9Y468; AlphaScreen L3MBTL1–H3K9me1 peptide binding; Potency, µM (series often up to 57.1 µM), inactives show at the top dose activity, negative = inhibition, hits mostly inhibitors; hit rate 0.66% among 230,000; note: % is set by controls: 0 for no effect and ±100 for the full control effect; nearly all actives have a fitted effect of over 60% in size
#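 L3MBTL1 50 nM + b-AHA-H3(1-15)K9me1 75 nM, 30 min RT; compound added, 30 min RT; streptavidin donor/Ni-chelate acceptor beads 10 ug/mL each final, 30 min RT dark; AlphaScreen read.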
# * marks the source's active call; other numbers are inactive results; u = inconclusive; x = no result shown; [ ] = dose if it differs, or a comment. Calls come from the whole dose curve; as a rule, active = well fitted inhibition curve with a large enough effect; inconclusive = small, poorly fitted or top-dose-only effect; inactive = no such curve, though single readings can be large or run the other way. Potency is the fitted concentration of half-maximal effect.
SMILES,BAZ2B inh,G9a block,HP1b chromo inh,JMJD2A Tudor inh,L3MBTL1 block
O=c1[nH]c(=O)n(-c2ccccc2)c2c1C(C(F)(F)F)(C(F)(F)F)N=C(C1CCCCC1)N2,-2%,23%[59 µM],4%,89µM*,1%
COc1ccc(Nc2oc(-c3ccc(COc4ccccc4C)o3)nc2C#N)cc1,u,u,25%,-28%,x
Cc1c(O)nc(SCC(=O)Nc2cccc(C(F)(F)F)c2)n(-c2ccccc2)c1=O,-30%,45µM*,-3%,-23%,x
COc1cc(NC(=O)CNC(c2ccccc2)c2ccccc2)cc(OC)c1OC,-12%,19%,7%,-17%,x
O=C1N/C(=N/Nc2ccccc2)S/C1=C\c1ccccc1,40µM*,7.9µM*,u,45µM*,-28%
COc1ccc(-c2sc3cc4c(cc3c2C#CC2(N)CCCCC2)OCO4)cc1,10µM*,4%[0.501 µM],11%,25µM*,-6%
COC(=O)C1=C(C)N(CCc2ccc(OC)c(OC)c2)C(=O)/C1=C\c1ccc(O)cc1,u,10µM*,-13%,u,-1%
CCN(CC)S(=O)(=O)c1ccc(OC)c(NC(=O)c2ccc(N3CCCC3=O)cc2)c1,9%,-1%[59 µM],41%,5%,3%
COc1ccc(C2=Nc3ccccc3N(CC(=O)Nc3cccc(C(C)=O)c3)C(=O)C2)cc1,6%,6%[59 µM],70%,u,x
COc1ccc(OCc2nnc3n2N=C(c2ccc(OC)cc2)CS3)cc1,-32%,50µM*,29%,u,x
Cc1nn(-c2ccccc2)c(C)c1C(=O)OC(C)C(=O)NC1CCCCC1 (stereo not given),x,x,31%[57 µM],-1%,7%
COc1ccc(N2C(=O)CS(=O)(=O)C23C(=O)N(Cc2ccc(F)cc2)c2ccc(C)cc23)cc1 (stereo not given),-2%[57.1 µM],-27%[59 µM],18%,-26%,x
Cc1cccc(Nc2nc(N3CCOCC3)nc(N3CCOCC3)n2)c1,-35%,u,27%,-23%,-3%
Cc1ccc(C)c2c1c1ccccc1n2C,-4%,x,33%,7%,10%
COC(=O)c1ccccc1NC(=O)c1ccc(CN2CC(=O)N3CCCCC3C2=O)cc1 (stereo not given),1%,-5%[59 µM],26%,-13%,x
N.N.O=C(O)C1(C(=O)O)CCC1.[Pt+2],x,0.28µM*,x,x,x
COc1cccc(OCc2nc(-c3cccc([N+](=O)[O-])c3)no2)c1,-19%,10%[59 µM],5%,-22%,x
Cc1nc2cc(-c3ccc(Cl)cc3)nn2c(NCCN(C)C)c1C,-35%,71µM*,12%,-34%,-16%
O=C(NCc1ccccc1F)C(=O)NCC(c1ccco1)S(=O)(=O)c1cccs1 (stereo not given),-2%,-6%[59 µM],6%,-11%,x
CCN(Cc1ccccc1)C1CCN(Cc2ccc(SC)cc2)CC1,50µM*,u,u,2.5µM*,x
COc1ccc(C(=O)NCC(=O)OCC(=O)N2N=C(c3ccc(Cl)cc3)CC2c2ccco2)cc1OC (stereo not given),-27%,20µM*,17%,-35%,7%
CC1CCc2nc3ccc(S(=O)(=O)N4CCC(C(=O)NC5CCCC5)CC4)cc3c(C(=O)O)c2C1 (stereo not given),-32%,45µM*,26%,-23%,x
N#Cc1c(N)nc(Sc2ccc(Cl)cc2)c(C#N)c1-c1ccccc1Cl,1%,x,26%,0%,12%
COCCN1C(=O)Cc2c1nc(N)c1c(N)nc(N3CCN(c4ccc(F)cc4)CC3)c(C#N)c21,-34%,35µM*,5%,-32%,-23%
COc1cc(/C=N/Nc2ccc(F)cc2F)cc(OC)c1O,u,1.6µM*,u,79µM*,-17%
SMILES,BAZ2B inh,G9a block,HP1b chromo inh,JMJD2A Tudor inh,L3MBTL1 block
O=C1CC(c2ccccc2)=Nc2ccccc2N1,6%,3%[12.7 µM],17%,-13%,x
COc1ccc(CN2C(=O)Cc3c2nc(N)c2c(N)nc(N4CCOCC4)c(C#N)c32)cc1,-27%,-30%[12.7 µM],14%,-6%,x
O=C(CC(NC(=O)C(F)(F)F)c1ccccc1)Nc1nnc(CCc2ccccc2)s1 (stereo not given),9%,10µM*,-12%,-17%,-9%
Cc1cccc(C)c1NC(=O)N1C(C(=O)O)CSC1C(=O)O (stereo not given),u,u,-6%,18µM*,20%
CC(C)CN1CCCC2(CCN(C(=O)c3ccco3)CC2)C1,x,3%[12.7 µM],x,x,x
Cc1ccc(C)c(NC(=S)/C(=C(\[O-])c2ccc(Cl)s2)[n+]2ccccc2)c1,35µM*,u,-20%,u,u
CN(C)CCN(C(=O)CN1C(=O)c2ccccc2C1=O)c1nc2cc3c(cc2s1)OCO3,89µM*,u,5%,-29%,x
COC(=O)c1ccc(OC(=O)C2CSC3(C)CCC(=O)N23)cc1 (stereo not given),0%,56µM*,32%,6%,10%
CCCCCCCCCCCCCCCC(=O)OC(C)C,x,20%[59 µM],x,x,x
CC(C)(C)c1ccc(-c2n[nH]c(=S)n2Cc2ccccc2)cc1,-11%,-39%,30%,-4%,x
Cc1cccc(/C=N/n2c(-c3cc(-c4ccccc4)n[nH]3)n[nH]c2=S)c1,-39%,1.6µM*,u,79µM*,-19%
CC(C)(C)c1ccc(Oc2nc3ccccn3c(=O)c2/C=C(\C#N)c2nc3ccccc3s2)cc1,0%,u,62%,-1%,x
CC1(C)Cc2cccc(OCC(=O)OCC(=O)Nc3cccc(S(N)(=O)=O)c3)c2O1,3%,2%[59 µM],32%,-12%,x
Cc1cccc(OCC(=O)NC(Cc2c[nH]c3ccccc23)C(=O)O)c1C (stereo not given),-25%,40µM*,-6%,-29%,x
COCCCNCCOc1ccc(C(C)(C)c2ccccc2)cc1,u,20µM*,9%,18µM*,9%
CC(C)OCc1cc(CN2CCN(c3cccc(C(F)(F)F)c3)CC2)c(O)c2ncccc12,25µM*,2%[59 µM],45%,u,x
CC(NC(=O)Cn1cc(C(=O)C2CC2)c2ccccc21)c1ccccc1 (stereo not given),9%,16%[59 µM],-5%,79µM*,-1%
CC[n+]1c(C)sc2cc(C)ccc21,-38%,u,59%,1%,0%
COc1ccc(N2CCN(S(=O)(=O)c3cccc4nsnc34)CC2)cc1,u,-11%[12.7 µM],-37%,56µM*,x
C[C@H](NC(=O)[C@@H]1Cc2ccccc2CN1)C(=O)NC1CCCC1,-38%,79µM*,35%,-5%,x
O=C(Cc1ccc(-n2cccc2)cc1)N1CCN(c2ccccc2F)CC1,50µM*,50µM*,u,35µM*,-23%
Cn1nnnc1Sc1ncnc2scc(-c3cccc([N+](=O)[O-])c3)c12,x,x,x,-27%,x
Cc1occc1C(=O)NNC(=O)c1cccc(F)c1,-6%,5%,25%,-14%[11.4 µM],1%
O=C(CN1C(=O)C2(SCC(=O)N2c2ccc(F)c(F)c2)c2ccccc21)NCCc1ccccc1 (stereo not given),6%[57.1 µM],-7%[59 µM],28%,-20%,x
CCOC(=O)C1=C[C@@]2(CC)CCCN3CCc4c(n1c1ccccc41)C32 (stereo not given in full),x,-28%[2.33 µM],x,x,x
COc1cc(C(=O)Oc2c(Sc3ccc(C)cc3)c(C)nn2-c2ccccc2)cc(OC)c1OC,-15%,14µM*,42%,-29%,x
